# Screening results as filed in PubChem.
# A selection: hits, their analogues and other compounds. The true share with any hit is near 2.9%.
# ALOX12 inh = inhibitors of human 12S-lipoxygenase ALOX12; P18054; purified 12hLO, xylenol orange hydroperoxide absorbance; Potency, µM (highest dose often 108 µM), inactives show at the top dose activity change, negative = inhibition, hits mostly inhibitors; 580,000 tested, 1.1% active; AID 1671190; further: potency means the concentration at half of the fitted maximal effect; on the % scale 0 is the no-effect control and ±100 the full control effect
#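 Purified human 12hLO at 150 nM in 25 mM Hepes, 0.01% Triton X-100, pH 7.0, preincubated 15 min at room temperature with compound. Reaction started with 40 uM arachidonic acid, 30 min at room temperature. Hydroperoxide measured by Fe-xylenol orange, 573/405 nm absorbance ratio.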
# POLB inh = DNA polymerase beta (human) inhibition; Potency, µM (highest dose often 114 µM), without a hit: top-dose activity change, negative = inhibition, actives largely listed as inhibitors; 340,000 tested, 1.3% active; P06746; Pol beta primer extension/strand displacement, fluorescence kinetic; further: potency means the concentration at half of the fitted maximal effect; on the % scale 0 is the no-effect control and ±100 the full control effect
#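 Human Pol beta at 10 nM; strand-displacement substrate 50 nM final. Compound exposure 15 min at room temperature before start, reaction 10 min at room temperature.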
# Pol iota inh = inhibitors of human DNA polymerase iota. AID 588590. Q9UNA4. Pol iota fluorescent replication assay, 10 min. 390,000 tested, 1% active. Potency, µM (top dose mostly 115 µM), for the others: at the top dose activity, negative = inhibition, most hits filed as inhibitors; further: potency means the concentration at half of the fitted maximal effect
# Target sequence (Q9UNA4 whole entry, looked up): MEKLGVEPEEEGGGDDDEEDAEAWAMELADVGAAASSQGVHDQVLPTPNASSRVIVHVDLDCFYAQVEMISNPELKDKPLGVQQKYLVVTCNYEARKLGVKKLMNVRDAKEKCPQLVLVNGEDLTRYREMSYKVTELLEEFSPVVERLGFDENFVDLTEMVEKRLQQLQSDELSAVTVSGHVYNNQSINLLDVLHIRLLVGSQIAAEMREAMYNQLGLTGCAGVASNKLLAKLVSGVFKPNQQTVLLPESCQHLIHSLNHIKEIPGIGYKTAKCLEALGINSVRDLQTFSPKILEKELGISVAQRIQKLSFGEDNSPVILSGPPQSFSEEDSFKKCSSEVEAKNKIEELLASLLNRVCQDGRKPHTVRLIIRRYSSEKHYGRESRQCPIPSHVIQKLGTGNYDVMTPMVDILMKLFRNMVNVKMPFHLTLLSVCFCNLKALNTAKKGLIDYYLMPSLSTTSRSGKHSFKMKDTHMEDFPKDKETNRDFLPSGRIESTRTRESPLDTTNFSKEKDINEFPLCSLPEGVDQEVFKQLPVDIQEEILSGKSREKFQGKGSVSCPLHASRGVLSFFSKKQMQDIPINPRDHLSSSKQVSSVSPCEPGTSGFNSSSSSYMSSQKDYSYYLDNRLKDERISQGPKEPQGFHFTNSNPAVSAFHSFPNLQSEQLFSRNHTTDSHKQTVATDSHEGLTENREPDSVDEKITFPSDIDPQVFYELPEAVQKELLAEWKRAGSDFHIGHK
#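 Fluorescent replication assay read twice, at 0 min and 10 min after adding 50 nM (final) substrate. Enzyme (10 nM) and compounds were first incubated 15 min at room temperature; enzyme-free buffer wells were negative controls.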
# PI5P4K alpha inh = PI5P4K alpha (human) kinase inhibition; P48426; PI5P4Kalpha enzyme, ADP-Glo luminescence, 60 min; hits give low values; max response, %; 330,000 tested, 1.2% active; AID 652105; active means max response of -50% or lower; inconclusive means between -30% and -50%; inactive means -30% or higher; further: value at the top dose of about 77 µM; on the % scale 0 is the no-effect control and ±100 the full control effect
#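 Compounds were pin-transferred onto PI5P4Kalpha and substrate in HEPES pH 7.4 buffer with EGTA, CHAPS and 5% DMSO. ATP (5 microM final) started the reaction, which ran 60 minutes at room temperature before ADP-Glo detection.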
# Pol kappa inh = inhibitors of human DNA polymerase kappa. Potency, µM (series often up to 107 µM), for the others: at the top dose activity, negative = inhibition, hits mostly inhibitors. purified Pol kappa, fluorescent DNA synthesis assay, 10 min. Q9UBT6. AID 588579. 400,000 tested, 0.53% active; further: potency means the concentration at half of the fitted maximal effect; on the % scale 0 is the no-effect control and ±100 the full control effect
#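 Kinetic fluorescence screen: compound preincubated 15 min RT with 10 nM enzyme; 50 nM substrate (final) initiates; reads at 0/10 min.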
# Pol eta inh = DNA polymerase eta (human) inhibition | Potency, µM (top dose mostly 114 µM), for inactives: at the top dose activity change, negative = inhibition, hits mostly inhibitors | AID 588591 | recombinant Pol eta, fluorescent DNA replication assay | Q9Y253 | 390,000 tested, 1.2% active; further: potency means the concentration at half of the fitted maximal effect; on the % scale 0 is the no-effect control and ±100 the full control effect
#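 Pol eta (10 nM) was preincubated with compounds for 15 min at room temperature, after which fluorescent replication substrate (50 nM final) was added to start the reaction. Fluorescence was read kinetically at 0 and 10 min.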
# * = called active by the depositor; ? = inconclusive; . = no result given; ! = not confirmed by another sample; [ ] = another dose, or the depositor's remark. Unless noted, the call rests on the fitted dose curve; in most records, active means well fitted inhibition curve with a large enough effect; inconclusive means small, poorly fitted or top-dose-only effect, or another doubt; inactive means no such curve, though single readings can be large or run the other way.
SMILES,ALOX12 inh,POLB inh,Pol iota inh,PI5P4K alpha inh,Pol kappa inh,Pol eta inh
N#C/C(=C\c1ccc2c(c1)OCO2)C(N)=S,0%,34%,?,-6,0%,-1%
Cc1c(-c2ccccc2)c(=O)oc2cc(OCC(=O)OC(C)(C)C)ccc12,-15%,.,.,.,.,.
Cc1cc(C)c(C(=O)/C=C/c2cccc3ccccc23)c(=O)[nH]1,-16%,18%,-10%,-12,-16%,?
COc1ccc2c(C)c(CC(=O)N3CCCC3)c(=O)oc2c1C,-6%,.,.,.,.,.
Cc1cccc2c(N=O)c(O)[nH]c12,-23%,-6%,-21%,-59*,-21%,35µM*
O=C(c1ccc(Cl)cc1)c1oc2ccccc2c1CS(=O)c1ccc(Cl)cc1 (configuration not stated),4.5µM*,17%,18%,.,-2%,-6%
COc1ccccc1NS(=O)(=O)c1cccc(C(=O)N/N=C/c2ccc(NC(C)=O)cc2)c1,7%,?,50µM*,10,-26%,-15%
COc1cc(NC(=O)CN2C(=O)c3ccccc3Sc3ccc(C(=O)N4CCCC4)cc32)cc(OC)c1,-17%,?,?,.,0%[60.1 µM],?
COc1ccc(NC(=O)NC(C)(C(F)(F)F)C(F)(F)F)cc1,8%,1%,?,?,-14%,?
CC(/C=N/NC(=O)c1ccc(Br)cc1)=C\c1ccccc1,3%,22µM*,?,.,1%[60.1 µM],-11%
COc1cc2c(cc1C(C)=O)C1CCC3(C)C(OC(C)=O)CCC3C1CC2 (configuration not stated),-65%,.,.,.,.,.
N#C/C(=C\c1cccs1)C(=O)c1ccccc1,0%,?,28µM*,-7,-12%,-17%
Cc1ccc(-n2c(O)c(/C=N/Nc3ccc(S(=O)(=O)N4CCOCC4)cc3[N+](=O)[O-])c3ccccc3c2=O)c(C)c1,-24%,79µM*,?,?,-16%,45µM*
O=C(Cn1nnc(-c2ccccc2Cl)n1)N1CCC(c2nc3ccccc3s2)CC1,41%,.,.,.,.,.
O=C(CCl)Nc1nc(-c2ccco2)c(-c2ccco2)s1,?,?,?,-18,-32%,13µM*
CCc1ccc2oc(C(=O)Nc3cccc(Cl)c3)cc(=O)c2c1,-17%,.,.,.,.,.
COc1cc(OC)cc(C(=O)NC(=S)Nc2ccc(Cl)c(C(=O)O)c2)c1,28µM*,24%,-16%,-9,-3%,-11%
CN(CCO)c1ccc(C=NNc2ccc([N+](=O)[O-])cc2S(=O)(=O)Nc2ccccc2C(=O)O)cc1,40µM*,.,?,-55*,-37%,?
CC(C)c1ccc(OCc2nnc(SCc3csc(-c4ccccc4Cl)n3)n2C)cc1,32%,.,.,.,.,.
O=C1C=C(Nc2ccccc2O)c2ccccc2C1=O,-19%,10%,32µM*,-17,-9%,25µM*
Cc1cc2c(c(=O)o1)C1O[C@](c3ccsc3)(Cc3cc(C#N)ccc31)O2,.,10µM*,.,.,.,.
COc1ccc(N2C(=O)C(Cl)=C(Oc3cccc(OC)c3)C2=O)cc1,.,3%,?,-87*,0%,-12%
Brc1ccccc1OCc1noc(-c2ccco2)n1,69%,.,.,.,.,.
Cn1nc(C(=O)OCC(=O)NCc2ccccc2)c2ccccc2c1=O,13%,.,.,.,.,.
CN(Cc1cccnc1)c1nc2c(c(=O)[nH]1)CCN(Cc1ccccc1C(F)(F)F)CC2,84%,.,.,.,.,.
SMILES,ALOX12 inh,POLB inh,Pol iota inh,PI5P4K alpha inh,Pol kappa inh,Pol eta inh
Cc1c(N)cc(N)cc1C(=O)O,-14%,30%,45µM*,-13,89µM*,8%
COc1cc(NC(=O)Cc2nc(-c3ccccc3)oc2C)cc(OC)c1,-9%,.,.,.,.,.
CCOc1ccc2nc3cc(N=Nc4ccc(N)nc4N)ccc3c(N)c2c1,.,.,?,?,?,45µM*
O=C(CN1C(=O)c2ccccc2S1(=O)=O)NCCSCc1ccco1,-11%,5%,100µM*,.,-25%,-1%
CCOc1ccccc1C(C(=O)O)N1CCN(Cc2csc(C)n2)CC1 (configuration not stated),61%,.,.,.,.,.
S=C1NCCc2ccccc2C1c1ccccc1 (configuration not stated),35µM*,6%,0%,-3,-6%,-2%
CCCCNc1c(-c2ccc(OC)c(SC3CCCCC3)c2)nc2ccc(C)cn12,?,.,-15%,17,-17%,-27%
Cc1cc(C)nc(NCC(O)CNc2ccccc2Cl)n1 (configuration not stated),40µM*,-26%,?,-3,-12%,-18%
O=[N+]([O-])c1ccc2nc(-c3ccccc3)n(OCc3ccc(Cl)cc3)c2c1,-18%,28µM*,-5%,-26,?,16µM*
CS(=O)(=O)N(CC(=O)Nc1ccc2c(c1)OCO2)c1ccccc1,-8%,-24%,-11%,.,-6%,11%
Cc1cc(C)nc(OC(C(=O)O)C(OCC(C)C)(c2ccccc2)c2ccccc2)n1 (configuration not stated),9%,-14%,13%,0,0%,?
COC(=O)c1cccc(NC(=O)C23CC4CC(C2)CC(C(=O)Nc2cccc(C(=O)OC)c2)(C4)C3)c1,13%,.,.,.,.,.
CC1(C)OC(=O)C2(Cc3ccccc3N3CCCC32)C(=O)O1 (configuration not stated),.,.,79µM*,.,?,.
O=C(Nc1ccccc1)Nc1ccc(O)c2ccccc12,.,.,?,-52*,-3%,-16%
CCOC(=O)C(=NC1CCS(=O)(=O)C1)NNc1cc(Cl)ccc1Cl (configuration not stated),?,1%,8%,22,4%,-10%
CN(Cc1ccccc1)c1ccc(/C=C/c2sc3ccccc3[n+]2C)cc1,.,.,-6%,.,0%,.
CCCOc1ccc(C(=O)Nc2cccc3ccc(C)nc23)cc1,1%,.,.,.,.,.
COc1cc(OC)c(NC(=O)NC(C(=O)N2CCc3ccccc32)C(C)C)cc1Cl (configuration not stated),-1%,.,.,.,.,.
Cc1sc2nc[nH]c(=S)c2c1-c1ccccc1,32µM*,4%,167%,-24,-4%,-17%
Cc1oc(-c2ccccc2)nc1CC(=O)Nc1cc(F)ccc1F,-6%,.,.,.,.,.
COc1cc(O)c2c(c1)oc(=O)c1c3cc(O)c(O)cc3oc21,.,.,.,.,0.75µM*,.
